From PubChem BioAssay (NCATS)
Results filed as inconclusive are left out. Activity calls are given as the source filed them. Unless noted, calls follow the shape of the dose curve; as a rule, active = well fitted inhibition curve with a large enough effect; inconclusive = small, poorly fitted or top-dose-only effect; inactive = flat fitted curve, though single readings scatter.

Columns and labels:
[1] = Drug repurposing screens with cells derived from glioblastoma tumor samples (AID 1345199); details: GBM patient neurospheres viability, ATP luminescence, 48 h; also: % is scaled to controls: 0 for no effect and ±100 for the full control effect; nearly all actives have a fitted effect of over 40% in size
Outline: (§1)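 Four patient lines of CD133+ GBM neurospheres were screened at several concentrations; hits were retested in those lines plus three slower-growing GBM lines, using 48-hour treatment and ATP-based viability.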

astro = control astrocytes; test: as above; details: viability, ATP luminescence, 48 h; series mostly up to 45.9 µM
Outline: as §1

[2] = qHTS assay for small molecule activators of the human pregnane X receptor (PXR) signaling pathway (AID 720659; call rule not given here; also: 0% is about no effect); details: DPX-2 HepG2 CYP3A4-luciferase, 24 h; series mostly up to 92.3 µM
[3] = at 45.9 µM (top of the series), tumour line B
[4] = at 45.9 µM (top of the series), tumour line D
[5] = at 46.1 µM (top of the series), tumour line C
[6] = at 46 µM (top of the series), tumour line A

CC(=O)O[C@H]1CC[C@H]2[C@@H]3CCC4=CC(=O)CCC4=C3C=C[C@]12C
inactive: activity, negative = cell killing [1, 3] -12.7% | activity, negative = cell killing [1, 4] -6.7% | activity, negative = cell killing [1, 5] -16.1% | Potency (astro)

O=C(CCl)c1ccc(Oc2ccc(C(=O)CCl)cc2)cc1
inactive: activity, negative = cell killing [1, 3] -24.4% | activity, negative = cell killing [1, 4] -6.59% | activity, negative = cell killing [1, 5] -8.36% | Potency (astro)

C[N+]1(C)CCCCC1COC(=O)C(O)(c1ccccc1)c1ccccc1 (stereo not drawn)
inactive: activity, negative = cell killing [1, 3] -0.912% | activity, negative = cell killing [1, 4] -3.36% | activity, negative = cell killing [1, 5] -16.5% | Potency (astro)

OC[C@@H](O)[C@H]1O[C@@H]2O[C@H](C(Cl)(Cl)Cl)O[C@@H]2[C@H]1O
inactive: activity, negative = cell killing [1, 3] -1.98% | activity, negative = cell killing [1, 4] -2.86% | activity, negative = cell killing [1, 5] -11.5% | Potency (astro)

C=CCN(C1=NCCN1)c1c(Cl)cccc1Cl
inactive: activity, negative = cell killing [1, 3] -5.59% | activity, negative = cell killing [1, 4] -0.731% | activity, negative = cell killing [1, 5] -15.8% | Potency (astro)

O=c1[nH]cc(N(CCCl)CCCl)c(=O)[nH]1
inactive: activity, negative = cell killing [1, 3] -11% | activity, negative = cell killing [1, 4] -17.9% | activity, negative = cell killing [1, 5] -21.9% | Potency (astro)

O=C(CS(=O)C(c1ccccc1)c1ccccc1)NO (stereo not drawn)
inactive: activity, negative = cell killing [1, 3] -1.04% | activity, negative = cell killing [1, 6] -19.6% | activity, negative = cell killing [1, 5] -22% | Potency (astro)

O=C(NCNC(=O)NC1C(=O)NC(=O)N1CO)NC1C(=O)NC(=O)N1CO (stereo not drawn)
inactive: activity, negative = cell killing [1, 3] -11.9% | activity, negative = cell killing [1, 4] 3.73% | activity, negative = cell killing [1, 5] -7.65% | Potency (astro)

ClC(Cl)(Cl)Cl
inactive: activity, negative = cell killing [1, 3] -3.78% | activity, negative = cell killing [1, 4] 4.09% | activity, negative = cell killing [1, 6] -14.3% | activity, negative = cell killing [1, 5] -6.14% | Potency (astro) | outcome [2]
